In publication PMC4336329 (PLoS ONE, 2015):
The campaign covered roughly 310,000 compounds. About 14,000 (4.5%) showed an effect of 50% or more. Effects have a minus sign here. What follows is part of a selection rich in strong results, with near analogues and random picks from the rest.

What follows are molecules tested against human ether-à-go-go-related gene (hERG) potassium channel (human, UniProt Q12809) (assay: primary screen, population patch clamp on CHO cells stably expressing hERG; higher = less effect of the substance).
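Note: peak tail current of the secondary pulse compared with the same well before compound.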

human ether-à-go-go-related gene (hERG) potassium channel, sequence (Q12809 whole entry, looked up): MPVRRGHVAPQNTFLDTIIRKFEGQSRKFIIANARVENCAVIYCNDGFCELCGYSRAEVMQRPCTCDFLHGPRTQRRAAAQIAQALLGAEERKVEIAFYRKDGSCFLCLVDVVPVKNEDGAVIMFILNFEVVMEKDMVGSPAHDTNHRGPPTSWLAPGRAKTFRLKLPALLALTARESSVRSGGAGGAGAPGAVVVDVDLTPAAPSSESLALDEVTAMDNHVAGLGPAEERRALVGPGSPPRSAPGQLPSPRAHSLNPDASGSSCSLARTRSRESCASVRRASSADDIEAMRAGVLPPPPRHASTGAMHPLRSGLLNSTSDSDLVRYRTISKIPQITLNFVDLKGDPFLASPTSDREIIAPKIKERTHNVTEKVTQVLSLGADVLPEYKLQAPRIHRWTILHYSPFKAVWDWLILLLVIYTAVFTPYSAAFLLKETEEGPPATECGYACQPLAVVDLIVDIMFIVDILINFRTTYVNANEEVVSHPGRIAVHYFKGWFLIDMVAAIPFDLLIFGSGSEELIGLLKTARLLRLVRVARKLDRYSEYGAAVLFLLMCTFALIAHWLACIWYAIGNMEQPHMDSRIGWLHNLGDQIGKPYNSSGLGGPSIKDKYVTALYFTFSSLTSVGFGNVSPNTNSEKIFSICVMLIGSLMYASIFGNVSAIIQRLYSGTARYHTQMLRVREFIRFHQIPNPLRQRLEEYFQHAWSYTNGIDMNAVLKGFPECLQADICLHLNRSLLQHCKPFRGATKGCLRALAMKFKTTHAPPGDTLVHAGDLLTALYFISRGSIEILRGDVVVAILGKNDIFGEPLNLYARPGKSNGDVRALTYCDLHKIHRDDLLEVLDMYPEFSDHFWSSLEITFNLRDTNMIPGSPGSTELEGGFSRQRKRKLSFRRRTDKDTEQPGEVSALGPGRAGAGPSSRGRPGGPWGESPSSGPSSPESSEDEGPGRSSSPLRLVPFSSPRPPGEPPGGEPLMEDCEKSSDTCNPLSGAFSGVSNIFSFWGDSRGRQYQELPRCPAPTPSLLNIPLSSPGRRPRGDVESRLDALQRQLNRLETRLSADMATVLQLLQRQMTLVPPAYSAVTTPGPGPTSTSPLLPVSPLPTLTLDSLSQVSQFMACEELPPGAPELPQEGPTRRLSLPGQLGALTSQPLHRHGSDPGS

| SMILES | hERG current change (%, negative = inhibition) at 10uM [%] |
| --- | --- |
| COCc1c(C(=O)N2CCN(Cc3ccc4c(c3)OCO4)CC2)oc2ccccc12 | -40.8 |
| CCOC(=O)C1(Cc2cccc(F)c2)CCN(Cc2cnn(CC)c2)CC1 | -32.2 |
| N/C(=N\OC(=O)c1cc(Br)ccc1Cl)c1ccccn1 | 13.1 |
| CCCCNC(=S)Nc1ccc2nc3n(c(=O)c2c1)CCCCC3 | -43.6 |
| O=C1NC(=O)C2(Cc3cc([N+](=O)[O-])ccc3N3CCN(C(=O)c4ccccc4)CC32)C(=O)N1 (stereo not shown) | 23 |
| Cc1cc2ccccn2c1C(=O)c1ccc(NN)c([N+](=O)[O-])c1 | -6.4 |
| NC(=O)c1ccccc1NC(=O)Nc1ccccc1Cl | 11.8 |
| CN(CCc1ccccn1)C(=S)Nc1ccc(Cl)c(Cl)c1 | -3.59 |
| CC(NC(=O)c1ccccc1Cl)c1ccc(-n2ccnc2)cc1 (stereo not shown) | -34.2 |
| CCc1ccc(N2CC(C(=O)OCC(=O)Nc3ccc(C(C)=O)cc3)CC2=O)cc1 (stereo not shown) | -19.1 |
| Cc1cc(C)cc(N(CC(=O)NC2CCCC2)C(=O)CNC(=O)c2cccs2)c1 | 18 |
| CN(CC(=O)OCC(N)=O)S(=O)(=O)c1ccc(Cl)cc1 | 33.6 |
| O=c1[nH]c(=O)n(Cc2ccccc2)c(O)c1/C=N/Nc1c(F)c(F)c(F)c(F)c1F | 3.83 |
| COc1ccc(C(CNC(=O)c2cccc(S(=O)(=O)Nc3ccccc3OC)c2)N2CCCC2)cc1 (stereo not shown) | -56.6 |
| O=C(Nc1ccccc1)N1CCc2ccccc21 | -21.2 |
| COc1ccc(C2=NS(=O)(=O)N(C)C(C(=O)NCc3ccc4c(c3)OCO4)=C2)cc1 | -63.3 |
| CCCCOc1cccc(C(=O)NC(=S)Nc2cccc(NC(=O)c3ccccc3Cl)c2)c1 | -8.49 |
| CCCNC(=O)c1cc(-c2ccccc2)c(N2CCCCC2)s1 | 14.2 |
| COC(=O)C1=C(C(=O)OC)[C@@H]2N(C)c3ccccc3[C@@]23C[C@@H](C(=O)OC)N(C(=O)c2ccc(Br)cc2)C3=N1 | -1.06 |
| COc1ccc(CCNS(=O)(=O)c2ccc(S(=O)(=O)N3CCCC3)cc2)cc1OC | -6.61 |
| CCOC(=O)c1cnc2ccc(OCC)cc2c1NCc1ccccc1OC | 4.45 |
| CC1CN(C(=O)CSc2nc(-c3ccccc3)cs2)CC(C)O1 (stereo not shown) | 3.57 |

| SMILES | hERG current change (%, negative = inhibition) at 10uM [%] |
| --- | --- |
| CCN1CCN(c2cc(C)c3cc(NC(=O)c4ccc(OC)c(OC)c4)ccc3n2)CC1 | -46 |
| CC(NC(=O)C1CCN(S(=O)(=O)c2cc([N+](=O)[O-])ccc2Cl)CC1)c1ccccc1 (stereo not shown) | 11.5 |
| Cc1cc(Cl)c(S(=O)(=O)Nc2ccc(Cl)cn2)cc1OCC(N)=O | -2.03 |
| CC(C)N1CCN(Cc2nc3ccccc3s2)CC1CCO (stereo not shown) | -37.6 |
| Cc1ccc(C(C(=O)NCC2CCCO2)N(Cc2ccccc2)C(=O)c2ccc(-c3ccccc3)[nH]2)o1 (stereo not shown) | -7.63 |
| CN1CCN(Cc2ccccc2Sc2ccccc2)CC1.O=C(O)/C=C\C(=O)O | -82 |
| CCc1cccc2c(C(=O)COC(=O)c3nn(C)c(=O)c4ccccc34)c[nH]c12 | -65.6 |
| Nc1cc(=O)[nH]c(SCc2csc(-c3ccccc3)n2)n1 | -3.63 |
| COCCNc1nnc(SCC(=O)Nc2nnc(-c3ccccc3)o2)s1 | 21.8 |
| Cc1ccc(-n2cc(CN3CCNC(=O)CC3)c(-c3ccc(F)cc3)n2)cc1 | -35.4 |
| Cc1cc(C)c(S(=O)(=O)NCCOc2ccccc2)c(C)c1-n1cnnn1 | 7.74 |
| COc1ccc(C2C(C#N)=C(N)OC3=C2C(=O)CCC3)cc1Cn1nc(C)c([N+](=O)[O-])c1C (stereo not shown) | -13.3 |
| COc1cc(C(=O)NC2Cc3ccccc3C2)ccc1OC1CCN(C(C)=O)CC1 | 4.22 |
| O=C1CC(c2ccc(F)cc2)CC(O)=C1C=NCCN1CCN(C(=O)Nc2ccccc2)CC1 (stereo not shown) | -67.8 |
| O=C(/C=C/c1ccc(F)cc1)Nc1ccc(S(=O)(=O)N2CCOCC2)cc1 | 9 |
| CC(=O)c1sc(NC(=O)C2CC(=O)N(Cc3ccco3)C2)nc1-c1ccccc1 (stereo not shown) | -59.4 |
| C(#Cc1ccccc1)C[N+]1(CC#Cc2ccccc2)CCCC1.[Br-] | -55.5 |
| CCOCCCNC(=S)Nc1ccc2nc(N3CCOCC3)cc(C)c2c1 | -7.68 |
| CC(C)N1CC23C=CC(O2)C(C(=O)OCc2ccccc2)C3C1=O (stereo not shown) | 3.29 |
| CCCCN(C(=O)c1ccc(S(=O)(=O)N2CCCC2)cc1)C1CCS(=O)(=O)C1 (stereo not shown) | -0.0452 |
| COC(=O)CCC(=O)OC1(C)C(=O)C2=CN(Cc3ccc(OC)cc3)C(c3ccc(OC)cc3)=CC2=C(Br)C1=O (stereo not shown) | -58.7 |
| NC(=O)NCc1cccs1 | 7.27 |

| SMILES | hERG current change (%, negative = inhibition) at 10uM [%] |
| --- | --- |
| CCOC(=O)CSc1ncc(-c2cccc(Cl)c2)cn1 | -17.4 |
| CCN1CCCC(NC(=O)c2cc([N+](=O)[O-])ccc2OC)C1.Cl.O (stereo not shown) | -11.8 |
| O=C(N/N=C/c1c(O)n(CCC2=CCCCC2)c(=S)[nH]c1=O)c1ccccc1 | 7.94 |
| Cc1ccccc1-n1ncc2c1CC(C)(C)CC2NC(=O)CSc1ccncc1 (stereo not shown) | -8.26 |
| CCn1nc(C)cc1C(=O)N1CCc2c([nH]c3ccccc23)C1c1cc(F)ccc1F (stereo not shown) | -1.16 |
| COC(=O)c1ccc(C)c(NC(=O)C2CC(=O)N(C3CCCC(C)C3C)C2)c1 (stereo not shown) | -11.5 |
| CC(C)C(=O)NC(c1cccs1)c1cc([N+](=O)[O-])c2cccnc2c1O (stereo not shown) | 31.7 |
| CCn1c(CO)nc2c1c(=O)[nH]c(=O)n2Cc1ccccc1 | 17.7 |
| CCOc1ccc(N2CC(C(=O)N3CCN(c4ccccn4)CC3)CC2=O)cc1 (stereo not shown) | -59 |
| CCN1CCN(c2nc3c(c(=O)[nH]c(=O)n3C)n2Cc2ccccc2)CC1 | -27.7 |
| Cc1cc(N2CCN(c3ccc(F)cc3)CC2)n2ncnc2n1 | -57.6 |
| CCc1ccc(OCC(=O)N(Cc2cccs2)C2CCS(=O)(=O)C2)cc1 (stereo not shown) | -47.8 |
| COCCCN1CN=C(NS(=O)(=O)c2ccc(C)cc2)NC1 | 13.3 |
| CC(=O)c1cccc(OCc2cc(C(=O)N(C)C(C)c3ccccn3)no2)c1 (stereo not shown) | -4.32 |
| COc1ccc(C(=O)COC(=O)CCc2ccccc2)cc1 | -11.4 |
| CC(C)(C)OC(=O)CNC(=O)c1[nH]cnc1C(=O)NC1CCN(C(=O)OC(C)(C)C)CC1 | -2.67 |
| CC(C)N(C(=O)Cn1cnc2cc([N+](=O)[O-])ccc2c1=O)C(C)C | 7.76 |
| O=C(NC1CCCCC1)C(c1ccccn1)N(C(=O)c1csnn1)c1ccccc1 (stereo not shown) | 1.6 |
| CC(C)Cc1nnc(NC(=O)CCC(=O)N2CC(C)CC(C)C2)s1 (stereo not shown) | -50.8 |
| Cc1ccccc1NC(=O)Cc1nc(COC(=O)c2cccc(O)c2)cs1 | -17.7 |
| CC(=O)N1CCN(c2ccc(NC(=O)c3ccco3)cc2Cl)CC1 | 0.303 |
| CCCSc1nc(C)c2cc(C)cc(C)c2n1 | 10.9 |

| SMILES | hERG current change (%, negative = inhibition) at 10uM [%] |
| --- | --- |
| O=C(COC(=O)c1ccccc1NS(=O)(=O)c1cccs1)NCC12CC3CC(CC(C3)C1)C2 | 5.15 |
| C#CCOCCOCCOCCNc1nc(N2CCN(C(=O)[C@H](CCC(=O)O)n3cc(C(N)CO)nn3)CC2)nc(N2CCN(C(=O)[C@H](Cc3ccc(O)cc3)n3cc(C(N)[C@H](C)CC)nn3)CC2)n1.Cl (stereo partly shown) | 9.89 |
| CN(Cc1nc2ccccc2c(=O)[nH]1)Cc1cc(=O)oc2ccc3ccccc3c12 | -10.1 |
| O=C(CN1CCC(Cc2ccccc2)CC1)N1CCc2ccccc2C1 | -69.3 |
| O=C(Cc1ccc(S(=O)(=O)N2CCOCC2)s1)N1CCN(S(=O)(=O)c2cccc([N+](=O)[O-])c2)CC1 | -27.1 |
| OCC1(CCc2ccccc2)CCN(Cc2ccccc2Cl)CC1 | -86 |
| O=C(c1cccc(OC2CCN(C3CCCC3)CC2)c1)N1CCCCCCC1 | -36 |
| CCn1cc(C(=O)NCC(OC)OC)c(=O)c2cc(S(=O)(=O)N3CCCC3)ccc21 | 10.3 |
| CCN(CC)CCCOC(=O)c1ccc(OC)cc1O.Cl | -40.9 |
| CC(C)N(C(=O)COC(=O)c1ccccc1C(=O)N1CCN(c2ccc(F)cc2)CC1)C(C)C | -55.9 |
| Cc1ccc2oc(=O)c3cnn(CC(=O)N(CCCN4CCOCC4)Cc4ccco4)c3c2c1 | -57.5 |
| CCOCCCNC(=O)CCC(=O)NNc1nc2ccccc2c2nc(-c3ccccc3)nn12 | -47.5 |
| NC(=O)c1ccc(NC(=O)CN2CCN(c3ccccc3)CC2)cc1 | 12.6 |
| O=C(NCc1ccccc1)c1ccc2c(=O)n(CC3CCCO3)c(=S)[nH]c2c1 (stereo not shown) | -2.39 |
| CC(C)C[C@H](NC(=O)c1nc[nH]c1C(=O)NC1CCN(C(=O)OC(C)(C)C)CC1)C(=O)OC(C)(C)C | -10.8 |
| Cc1ccc(CN2CCN(CC(=O)N/N=C/c3ccccc3F)CC2)cc1 | -66.4 |
| COc1cc(CCN)ccc1O.Cl | 15.1 |
| COc1ccc(N(C(C)C(=O)N/N=C/c2ccc(OC(C)C)cc2)S(C)(=O)=O)cc1 (stereo not shown) | -52.4 |
| CCCn1nnnc1SCC(=O)Nc1sc(C)c(C)c1C#N | 0.801 |
